From publication PMC13423814

Target: HNRNPC (UniProt P07910)
Conditions: DSSO, in cells

Question: How did the cross-linked residues turn out when HNRNPR, O43390 was run?
Answer: K374 - K8
